The list is not random: actives were taken first. Their share in the collection is about 3.4%.
PK Bst: Pyruvate Kinase; hit rate 1.2% among 51,000; Potency, µM; purified pyruvate kinase, luminescence ATP production; ribose 5-phosphate activator present at AC10; in the data active means potency below about 11 µM; inconclusive means mostly about 12 µM to 25 µM;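 the screen sought inhibitors and activators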;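 further: scaled between full activation by ribose 5 phosphate and full inhibition by luteolin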
Luciferase inh: qHTS Assay for Inhibitors of Firefly Luciferase; Potency, µM (top dose mostly 57.1 µM), for inactives: at the top dose activity change, negative = inhibition, hits mostly inhibitors; AID 411, 2009; Luciferin 4-monooxygenase (Photinus pyralis), P08659; purified firefly luciferase, luminescence, 8 min; hit rate 2.2% among 72,000; active means well fitted inhibition curve with a large enough effect; inconclusive means small, poorly fitted or top-dose-only effect; further: on the % scale 0 is the no-effect control and ±100 the full control effect; nearly all actives have a fitted effect of over 40% in size
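Titration-based qHTS; buffer 50 mM imidazole pH 7.2, 50 mM KCl, 7 mM MgCl2, 10 uM ATP, 0.01% Tween 20, 0.05% BSA; luciferase/luciferin detector mix added after compound; 8 min, ambient; luminescence.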
GBA mod: Glucocerebrosidase; Lysosomal acid glucosylceramidase (Homo sapiens), P04062; purified enzyme, resorufin glucoside fluorescence (screen aimed at inhibitors), 20 min; Potency, µM; hit rate 1.1% among 48,000; in the data active means potency below about 15 µM; inconclusive means mostly about 16 µM to 33 µM;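 further: the screen sought inhibitors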
Target sequence (P04062 whole entry, looked up): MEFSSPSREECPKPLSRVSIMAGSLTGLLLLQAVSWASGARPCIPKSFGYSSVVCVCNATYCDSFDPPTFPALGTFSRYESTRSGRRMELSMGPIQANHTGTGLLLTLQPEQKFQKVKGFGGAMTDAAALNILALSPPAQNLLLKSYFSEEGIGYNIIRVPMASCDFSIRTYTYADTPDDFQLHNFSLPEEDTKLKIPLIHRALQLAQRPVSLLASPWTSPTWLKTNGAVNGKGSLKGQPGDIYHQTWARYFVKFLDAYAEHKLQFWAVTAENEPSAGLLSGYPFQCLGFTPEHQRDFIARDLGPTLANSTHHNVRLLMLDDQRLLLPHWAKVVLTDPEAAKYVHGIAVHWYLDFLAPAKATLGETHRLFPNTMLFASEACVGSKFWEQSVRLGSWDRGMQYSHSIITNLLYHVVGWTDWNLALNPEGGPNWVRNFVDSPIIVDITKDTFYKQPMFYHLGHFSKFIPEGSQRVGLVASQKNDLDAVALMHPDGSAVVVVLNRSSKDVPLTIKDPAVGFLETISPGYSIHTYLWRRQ
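Wild-type enzyme at 0.2 nM final in 50mM citric acid/KH2PO4, 10mM sodium taurocholate, 0.01% tween-20, pH 5.9, with resorufin beta-D-glucopyranoside at 30 uM final. Compounds titrated, 20 min at RT, red fluorescence read; AC50 from titration.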
* hit, by the source's call; [ ] = dose if it differs, or a comment. Potency means the concentration at half of the fitted maximal effect.

How did CC(C)(C)NC(=O)c1ccc2nccnc2c1 do in these assays?
PK Bst: inactive; Luciferase inh: 0%; GBA mod: >77

Results for CC(N)=NCCC[C@H](N)C(=O)O ?
Luciferase inh: -1%

What do the screens show for `O=C(c1ccncc1)N1CCC2(CCCN(c3cccc(-c4ccccc4)c3)C2)CC1`?
Luciferase inh: -2%[11.4 µM]

How did COc1ccc(Nc2nc(N3CCCC3)nc3ccccc23)c(OC)c1 do in these assays?
PK Bst: >57; Luciferase inh: -2%; GBA mod: 3.4*

What do the screens show for `O=C(COc1ccc(C(=S)N2CCOCC2)cc1)N1CCCC1`?
PK Bst: >57; Luciferase inh: 3%; GBA mod: >77

What do the screens show for `Nc1ncnc2c1ncn2[C@@H]1CCCO1`?
Luciferase inh: 3%

What do the screens show for `Clc1cccc(-c2nc(-c3ccccn3)no2)c1`?
PK Bst: 3.3*; Luciferase inh: 2.5µM*; GBA mod: >77

How did C=CC[C@@H]1C=C[C@H](Oc2ccc(C)cc2)[C@H](COC(=O)NCc2cccc3ccccc23)O1 do in these assays?
Luciferase inh: -1%[11.4 µM]

What do the screens show for `COc1cccc(-c2cc(C(=O)Nc3ccccc3SC)no2)c1`?
Luciferase inh: 20µM*; GBA mod: >77

What do the screens show for `Cc1ccccc1-c1cc(-c2ccccc2O)n[nH]1`?
PK Bst: inactive; Luciferase inh: inconclusive; GBA mod: >15

How did COc1ccc(-c2cc(C(=O)Nc3ccc(C)cc3)no2)cc1 do in these assays?
PK Bst: >57; Luciferase inh: 5%; GBA mod: >77

How did CCOC(=O)c1csc(Nc2nc3ccc(F)cc3s2)n1 do in these assays?
PK Bst: 1.2*; Luciferase inh: 1%; GBA mod: >77

Results for Cc1ccc(-c2cc(C(=O)Nc3c(C#N)cnn3C)no2)cc1 ?
Luciferase inh: 13µM*; GBA mod: >77

Results for Cc1ccc2c(c1)N(CC(=O)NCCN1CCOCC1)C(=O)CO2 ?
Luciferase inh: 4%

What do the screens show for `CCc1ccc2oc(-c3cc(N=Cc4cccc(OC)c4O)ccc3O)nc2c1`?
PK Bst: 1.3*; Luciferase inh: 1.3µM*; GBA mod: >77

How did CCCc1ccc(OCC(=O)O)cc1 do in these assays?
Luciferase inh: -5%

What do the screens show for `C=CCn1c(-c2ccc(OC)c(OC)c2)cs/c1=N\c1ccccn1`?
PK Bst: 6.9*; Luciferase inh: 1%; GBA mod: >77

Results for CO[C@@H]1/C=C\O[C@]2(C)Oc3c(C)c(O)c4c(O)c(cc(O)c4c3C2=O)NC(=O)/C(C)=C\C=C/[C@H](C)[C@@H](O)[C@H](C)[C@H](O)[C@H](C)[C@H](OC(C)=O)[C@@H]1C ?
Luciferase inh: 0%[11.4 µM]

What do the screens show for `Cc1ccc(C(=O)Nc2ccc(Cl)cn2)cc1`?
PK Bst: 9.1*; Luciferase inh: 6.3µM*; GBA mod: >77

How did CC(=O)Nc1cccc(-c2nc3ccccc3c(=O)o2)c1 do in these assays?
PK Bst: inactive; Luciferase inh: -6%; GBA mod: >77

How did O=C(c1cnc(N2CCN(c3ncccn3)CC2)c2ccccc12)N1CCN(c2ncccn2)CC1 do in these assays?
PK Bst: >57; Luciferase inh: 4%; GBA mod: >77

How did O=c1cc(-c2ccccc2)[nH]n1-c1nc2ccccc2s1 do in these assays?
PK Bst: >57; Luciferase inh: -11%; GBA mod: >77

What do the screens show for `COc1cc(NC(=O)Nc2cccc(C(C)=O)c2)cc(OC)c1OC`?
PK Bst: >57; Luciferase inh: -27%; GBA mod: >77

What do the screens show for `COc1ccc(C(CC(=O)Nc2nccs2)n2cccc2)cc1` (stereo not drawn)?
Luciferase inh: 16µM*; GBA mod: >77

How did COc1cc(C(=O)Nc2ccccn2)cc(OC)c1OC do in these assays?
PK Bst: >26; Luciferase inh: 1%[25.5 µM]

How did Cc1occc1C(=O)Nc1ccccc1NC(=O)c1ccoc1C do in these assays?
PK Bst: >57; Luciferase inh: 1%; GBA mod: >77

What do the screens show for `COc1cc(OC)cc(-c2nc(-c3ccc(Br)cc3)no2)c1`?
Luciferase inh: 1%

What do the screens show for `CN(C)c1ncc2nc(-c3ccc(Cl)cc3)c(=O)n(Cc3cccs3)c2n1`?
Luciferase inh: 0%[11.4 µM]

How did Cc1ccc(-c2nnc3n2N=C(c2ccccc2)CS3)cc1 do in these assays?
Luciferase inh: -1%

Results for c1ccc(-c2nc3ccccc3s2)nc1 ?
PK Bst: inconclusive; Luciferase inh: inconclusive; GBA mod: >77

What do the screens show for `CN(C)c1ccc(NC(=O)Nc2cccc(Cl)c2)cc1`?
Luciferase inh: 10µM*; GBA mod: >77

Screening results: PubChem, National Center for Advancing Translational Sciences (NCATS)
